High-throughput results deposited in PubChem by National Center for Advancing Translational Sciences (NCATS).
A selection: hits, their analogues and other compounds. The true share with any hit is near 17%.
TGFb SMAD3 inh: qHTS for Inhibitors of TGF-b | hit rate 1.2% among 410,000 | HepG2 CAGA-GFP TGF-b/SMAD3 reporter, GFP fluorescence, 18 h; TGF-beta stimulated, 500 pg/mL final | AID 588855, 2011 | Potency, µM (titrated, usually from 46.1 µM), without a hit: top-dose activity, negative = inhibition, most hits filed as inhibitors; note: % is set by controls: 0 for no effect and ±100 for the full control effect; nearly all actives have a fitted effect of over 65% in size
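Cell-based qHTS in HEPG2 carrying a CAGA-GFP Smad reporter; compounds added before 500 pg/mL final TGF-beta, 18 h incubation at 37 degrees C, GFP fluorescence quantified per cell by imaging cytometry.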
HepG2 viability: qHTS for Inhibitors of TGF-b: Cytotox Counterscreen; HepG2 CAGA-GFP viability, ATP luminescence, 18 h; hit rate 0.76% among 410,000; Potency, µM (highest dose often 46.1 µM), for the others: top-dose activity change, negative = cytotoxicity, most hits filed as cytotoxic; AID 588856, 2011
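CellTiter-Glo luminescence gave cytotoxicity after 18 hours at 37 degrees C. The cells were HepG2 CAGA-GFP in 1% FBS DMEM, stimulated with 500 pg/mL TGF-beta after compound addition. %Activity was normalised to no-cell wells (complete cell-killing) and DMSO (no toxicity), and curves were fitted and classified.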
TDP1 cell CPT: qHTS for Inhibitors of human tyrosyl-DNA phosphodiesterase 1 (TDP1): qHTS in cells in presence of CPT | chicken DT40 Tdp1-/-;hTDP1 cells + 20 nM CPT, ATP luminescence, 48 h | Potency, µM (highest dose often 46.2 µM), without a hit: top-dose activity change, negative = growth inhibition, hits mostly inhibitors | hit rate 12% among 420,000 | AID 686979, 2013; note: % is set by controls: 0 for no effect and ±100 for the full control effect; nearly all actives have a fitted effect of over 55% in size
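Cell growth measured by CellTiter-Glo luminescence after a minimum 48 h, 37 C compound exposure with 20 nM CPT in Tdp1-knockout DT40 cells stably expressing hTDP1, seeded 400/well; qHTS titration format.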
ATXN2 expr inh: Primary qHTS for Inhibitors of ATXN expression. hit rate 0.72% among 360,000. AID 1745845, 2022. Potency, µM (doses to about 57 µM), without a hit: at the highest dose activity change, negative = inhibition, hits mostly inhibitors. HEK-293 ATXN2-luciferase reporter, luminescence, 24 h; note: % is set by controls: 0 for no effect and ±100 for the full control effect; nearly all actives have a fitted effect of over 55% in size
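ATXN2-luciferase reporter cells (luciferase flanked by upstream and downstream ATXN2 gene portions) were treated 24 h at 37 °C with compounds at up to 57 uM. SteadyGlo luminescence gave expression; GF-AFC fluorescence gave viability.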
ATXN viability: Viability Counterscreen for Primary qHTS for Inhibitors of ATXN expression; hit rate 0.49% among 400,000; Potency, µM (titrated, usually from 56.7 µM), most hits filed as cytotoxic; S2 cells (HEK-293 line with an ATXN2-luciferase reporter) viability, CellTiter-Fluor protease fluorescence, 24 h; note: nearly all actives have a fitted effect of over 40% in size
DT40 TDP1 no CPT: qHTS for Inhibitors of human tyrosyl-DNA phosphodiesterase 1 (TDP1): qHTS in cells in absence of CPT; Potency, µM (top dose mostly 46.2 µM), for the others: at the highest dose activity change, negative = growth inhibition, usual class: inhibitors; hit rate 15% among 420,000; DT40 Tdp1-/- hTDP1 cells, no CPT, ATP luminescence, 48 h; note: % is set by controls: 0 for no effect and ±100 for the full control effect; nearly all actives have a fitted effect of over 55% in size
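Compound effects on proliferation are scored in DT40 Tdp1-/-;hTDP1 cells in the absence of CPT. ATP levels (CellTiter-Glo luminescence) are recorded after a ≥48 hr, 37 °C incubation.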
Starred values were filed as active, the others as inactive; [ ] = dose if it differs, or a comment. Calls come from the whole dose curve; as a rule, active = well fitted curve in the direction sought with a large enough effect; inconclusive = small, poorly fitted or top-dose-only effect, or another doubt; inactive = no such curve, though single readings can be large; an effect the other way counts as inactive or inconclusive. Potency is the fitted concentration of half-maximal effect.

For COc1ccc(-c2cc(C(=O)Nc3cccc(O)c3)on2)cc1OC the results were TGFb SMAD3 inh 22.8%, HepG2 viability 11.2%, TDP1 cell CPT -3.4%, ATXN2 expr inh 10.1%, ATXN viability inactive and DT40 TDP1 no CPT -12.1%.
Screening CCCCc1cc(=O)oc2cc(OCC(=O)Nc3ccccn3)ccc12 returned TGFb SMAD3 inh 21.6%, HepG2 viability -9.3%, TDP1 cell CPT 3.6%, ATXN viability inactive and DT40 TDP1 no CPT inconclusive.
Screening CN(C)CCCN(C(=O)c1ccco1)c1nc2ccc(Cl)cc2s1 returned TGFb SMAD3 inh inconclusive, HepG2 viability -32.0%, TDP1 cell CPT 18.4µM*, ATXN2 expr inh inconclusive and DT40 TDP1 no CPT 16.4µM*.
Screening COc1cccc(N2CCN(C(=S)Nc3cc(C)cc(C)c3)CC2)c1 returned TGFb SMAD3 inh -0.1%, HepG2 viability 0.5%, TDP1 cell CPT 6.51µM*, ATXN2 expr inh -23.0%, ATXN viability inactive and DT40 TDP1 no CPT 6.51µM*.
`CCC(CC)[C@H](NC(C)=O)[C@@H]1[C@H](O)[C@@H](C(=O)O)C[C@@H]1N=C(N)N` gave ATXN2 expr inh 2.6%.
CCOC(=O)c1cnc2ccc(OC)cc2c1Nc1ccc(OCc2ccccc2Cl)cc1 was read as TGFb SMAD3 inh inconclusive, HepG2 viability -16.6%, TDP1 cell CPT 11.6µM*, ATXN2 expr inh -30.6%, ATXN viability inconclusive and DT40 TDP1 no CPT 7.31µM*.
`Cc1cccc(C(=O)NNC(=O)c2ccccc2)c1` gave TGFb SMAD3 inh -1.9%, HepG2 viability 19.7%, TDP1 cell CPT 4.2%, ATXN2 expr inh -6.4%, ATXN viability inconclusive and DT40 TDP1 no CPT 1.1%.
`COCOCCn1cc(CN2CCS(=O)(=O)N(Cc3ccc(-c4ccc(Cl)nc4)cc3)C(C(C)C)C2=O)nn1` (stereo not given) gave TGFb SMAD3 inh -7.7%, HepG2 viability 1.2%, TDP1 cell CPT 7.31µM*, ATXN2 expr inh inconclusive, ATXN viability inconclusive and DT40 TDP1 no CPT -0.7%.
Cc1ccccc1NC(=O)/C(=C/c1ccco1)c1ccccc1 was read as TGFb SMAD3 inh inconclusive, HepG2 viability 3.8%, TDP1 cell CPT 23.1µM*, ATXN2 expr inh 1.4%, ATXN viability inactive and DT40 TDP1 no CPT 11.6µM*.
`Cc1ccccc1CN(C)C1CCN(C)CC1` gave TGFb SMAD3 inh 24.6%, HepG2 viability 22.8%, TDP1 cell CPT 0.6% and DT40 TDP1 no CPT 1.5%.
For COc1ccc(CC2NCCC3=CC(=O)CCC32)cc1O (stereo not given) the results were TGFb SMAD3 inh -9.3%, HepG2 viability -23.0%, ATXN2 expr inh -3.3% and ATXN viability inactive.
Screening Cc1cccc(NC(=O)C2CC(=O)n3cnnc3S2)c1 (stereo not given) returned TGFb SMAD3 inh inconclusive, HepG2 viability 0.3%, TDP1 cell CPT 4.61µM*, ATXN2 expr inh -7.7%, ATXN viability inactive and DT40 TDP1 no CPT 5.8µM*.
`O=C(N/N=C/c1c(F)c(F)c(F)c(F)c1F)c1cc(-c2ccccc2)nc2ccccc12` gave TGFb SMAD3 inh -11.3%, HepG2 viability 4.2%, TDP1 cell CPT inconclusive, ATXN2 expr inh 8.7%, ATXN viability inactive and DT40 TDP1 no CPT -28.7%.
`O=C(NCCC1CCCCN1S(=O)(=O)c1cccs1)C(=O)Nc1ccccc1` (stereo not given) gave TGFb SMAD3 inh 32.5%, HepG2 viability 1.0%, TDP1 cell CPT 16.4µM*, ATXN2 expr inh 0.3%, ATXN viability inactive and DT40 TDP1 no CPT 23.1µM*.
For CN1CC(c2ccccc2)C2(SC(=S)N(Cc3ccco3)C2=O)C12C(=O)Nc1ccccc12 (stereo not given) the results were TGFb SMAD3 inh inconclusive, HepG2 viability -30.6%, TDP1 cell CPT -93.8%, ATXN2 expr inh inconclusive, ATXN viability inconclusive and DT40 TDP1 no CPT 11.2µM*.
Screening Fc1ccccc1-c1nc2nc3ccccc3nc2n1CC1CCCO1 (stereo not given) returned TGFb SMAD3 inh 28.8%, HepG2 viability -0.2%, TDP1 cell CPT inconclusive, ATXN2 expr inh 12.5%, ATXN viability inactive and DT40 TDP1 no CPT inconclusive.
Screening CCN(CC)S(=O)(=O)c1ccc(NC(=O)C2c3ccccc3Oc3ccccc32)cc1 returned TGFb SMAD3 inh -13.0%, HepG2 viability -10.4%, TDP1 cell CPT 23.1µM*, ATXN2 expr inh -2.7%, ATXN viability inactive and DT40 TDP1 no CPT 16.4µM*.
For O=C(CCC(=O)N/N=C/c1c[nH]c2ccccc12)NCc1ccccc1 the results were TGFb SMAD3 inh -1.2%, HepG2 viability -4.6%, TDP1 cell CPT -8.1%, ATXN2 expr inh 2.0%, ATXN viability inactive and DT40 TDP1 no CPT -20.0%.
`Fc1ccc(NC(=S)Nc2cc(Cl)ccc2Cl)cc1` gave TGFb SMAD3 inh -5.0%, HepG2 viability -5.2%, TDP1 cell CPT 5.8µM*, ATXN2 expr inh -3.8%, ATXN viability inactive and DT40 TDP1 no CPT inconclusive.
`CCOc1cc(C(=O)NCCc2csc(-c3ccc(C)cc3)n2)cc(OCC)c1OCC` gave TGFb SMAD3 inh inconclusive, HepG2 viability -7.1%, TDP1 cell CPT inconclusive and DT40 TDP1 no CPT 16.4µM*.
`Oc1ccc(/C=N/N2CCN(C3c4ccccc4-c4ccccc43)CC2)cc1` gave TGFb SMAD3 inh 12.6µM*, HepG2 viability 17.8µM*, TDP1 cell CPT -11.3%, ATXN2 expr inh 9.4%, ATXN viability inactive and DT40 TDP1 no CPT -19.4%.
For Ic1ccc(N2CCN(Cc3c[nH]c4ncccc34)CC2)cc1 the results were TGFb SMAD3 inh -26.0%, HepG2 viability -41.1%, TDP1 cell CPT 11.2µM*, ATXN2 expr inh inconclusive, ATXN viability inactive and DT40 TDP1 no CPT 3.26µM*.
